Data: PubChem BioAssay (NCI)
About 83,000 compounds went through this panel and 20% of them were active in at least one assay; those are over-represented in the sample as a whole.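 Each cell line was grown in a 96-well plate and treated with one concentration of compound for 48 hours. Values below 10 were considered active.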 Activity calls are given as the source filed them.

Experiments:
Assay in all cases: NCI-60 one-dose screen, 48 h (100 = growth as untreated, 0 = no growth, -100 = all killed)
Conditions in all cases: 10 µM unless noted
DU-145 prostate = tested on: DU-145 prostate
K-562 leukemia = tested on: K-562 leukemia
MALME-3M melanoma = tested on: MALME-3M melanoma
MDA-MB-231 breast = tested on: MDA-MB-231 breast
RXF 393 renal = tested on: RXF 393 renal
SF-268 CNS = tested on: SF-268 CNS
SF-295 CNS = tested on: SF-295 CNS
SF-539 CNS = tested on: SF-539 CNS
UACC-257 melanoma = tested on: UACC-257 melanoma
M14 melanoma = tested on: M14 melanoma
HCT-15 colon = tested on: HCT-15 colon
HT29 colon = tested on: HT29 colon
SNB-19 CNS = tested on: SNB-19 CNS
U251 CNS = tested on: U251 CNS
PC-3 prostate = tested on: PC-3 prostate
SK-MEL-5 melanoma = tested on: SK-MEL-5 melanoma
UACC-62 melanoma = tested on: UACC-62 melanoma
LOX IMVI melanoma = tested on: LOX IMVI melanoma
SK-MEL-28 melanoma = tested on: SK-MEL-28 melanoma
SNB-75 CNS = tested on: SNB-75 CNS

Measured: growth

Cc1cc(O[C@@H]2O[C@@H](C)[C@H](O)[C@@H](O)[C@H]2O)c2c3c(c(O[C@@H]4O[C@@H](C)[C@H](O)[C@@H](O)[C@H]4O)cc2c1)C(=O)c1c(O)cccc1C3=O
inactive: DU-145 prostate 98% | K-562 leukemia 79.6% | MALME-3M melanoma 107% | MDA-MB-231 breast 86.3% | RXF 393 renal 29.6% | SF-268 CNS 56.3% | SF-295 CNS 79% | SF-539 CNS 92.5% | UACC-257 melanoma 87.2% | M14 melanoma 82.6% | HCT-15 colon 87.9% | HT29 colon 72.4% | SNB-19 CNS 94.3% | U251 CNS 82% | PC-3 prostate 56.7% | SK-MEL-5 melanoma 67.8% | UACC-62 melanoma 65.6% | LOX IMVI melanoma 74% | SK-MEL-28 melanoma 90.8%

Nn1c(CN2CCN(c3cc4c(cc3F)c(=O)c(C(=O)O)cn4C3CC3)CC2)n[nH]c1=S
inactive: DU-145 prostate 107% | K-562 leukemia 101% | MALME-3M melanoma 94.6% | MDA-MB-231 breast 107% | RXF 393 renal 109% | SF-268 CNS 95.9% | SF-295 CNS 102% | SF-539 CNS 99.3% | UACC-257 melanoma 111% | M14 melanoma 105% | HCT-15 colon 106% | HT29 colon 97.8% | SNB-75 CNS 86.4% | U251 CNS 112% | SK-MEL-5 melanoma 97.5% | UACC-62 melanoma 93.9% | LOX IMVI melanoma 103% | SK-MEL-28 melanoma 109%

COc1ccccc1P(c1ccccc1OC)c1ccccc1OC
inactive: DU-145 prostate 109% | K-562 leukemia 107% | MALME-3M melanoma 104% | MDA-MB-231 breast 101% | RXF 393 renal 102% | SF-268 CNS 109% | SF-295 CNS 97.3% | SF-539 CNS 101% | UACC-257 melanoma 78.1% | M14 melanoma 101% | HCT-15 colon 104% | HT29 colon 92.2% | SNB-19 CNS 75.7% | U251 CNS 95.7% | PC-3 prostate 80% | SK-MEL-5 melanoma 88.6% | UACC-62 melanoma 90% | LOX IMVI melanoma 85.4% | SK-MEL-28 melanoma 117%

COc1cc(NC(C)CCCN2C(=O)c3ccccc3C2=O)c2ncccc2c1OC (configuration not stated)
inactive: DU-145 prostate 104% | K-562 leukemia 71.3% | MALME-3M melanoma 74.1% | MDA-MB-231 breast 90.2% | RXF 393 renal 95% | SF-268 CNS 108% | SF-295 CNS 81.1% | SF-539 CNS 98.6% | UACC-257 melanoma 99.4% | M14 melanoma 78.7% | HCT-15 colon 94.1% | HT29 colon 101% | SNB-19 CNS 94.1% | U251 CNS 107% | PC-3 prostate 71.3% | SK-MEL-5 melanoma 84.3% | UACC-62 melanoma 90.1% | LOX IMVI melanoma 79.2% | SK-MEL-28 melanoma 105%

OC(COc1ccccc1Cl)CN1CCN(c2ccc(Cl)cc2)CC1 (configuration not stated)
inactive: DU-145 prostate 110% | K-562 leukemia 115% | MALME-3M melanoma 110% | MDA-MB-231 breast 103% | RXF 393 renal 94.3% | SF-268 CNS 104% | SF-295 CNS 97.9% | SF-539 CNS 90.6% | UACC-257 melanoma 109% | M14 melanoma 105% | HCT-15 colon 90.5% | HT29 colon 113% | SNB-75 CNS 83.3% | U251 CNS 99.5% | PC-3 prostate 85.1% | SK-MEL-5 melanoma 104% | UACC-62 melanoma 95.9% | LOX IMVI melanoma 104% | SK-MEL-28 melanoma 103%

COc1ccc(N)c(S)c1
inactive: DU-145 prostate 102% | K-562 leukemia 97.4% | MALME-3M melanoma 101% | MDA-MB-231 breast 86.7% | RXF 393 renal 111% | SF-268 CNS 105% | SF-295 CNS 100% | SF-539 CNS 101% | UACC-257 melanoma 80.5% | M14 melanoma 101% | HCT-15 colon 97% | HT29 colon 100% | SNB-19 CNS 100% | U251 CNS 93.8% | PC-3 prostate 73.4% | SK-MEL-5 melanoma 91.5% | UACC-62 melanoma 93.5% | LOX IMVI melanoma 92.3% | SK-MEL-28 melanoma 113%

Cc1nccc2c3ccc(OCc4cn(Cc5ccc(Br)cc5)nn4)cc3n(CCCc3ccccc3)c12
inactive: DU-145 prostate 91.9% | K-562 leukemia 75.5% | MALME-3M melanoma 92.9% | MDA-MB-231 breast 79.3% | RXF 393 renal 82% | SF-268 CNS 81% | SF-295 CNS 86.2% | SF-539 CNS 77% | UACC-257 melanoma 99.3% | M14 melanoma 103% | HCT-15 colon 92.8% | HT29 colon 80.7% | SNB-19 CNS 47.3% | U251 CNS 82.3% | PC-3 prostate 77.9% | SK-MEL-5 melanoma 81.1% | UACC-62 melanoma 82.1% | LOX IMVI melanoma 93.3% | SK-MEL-28 melanoma 99.4%

CCOC(=O)C1=C(N)Oc2cc(OC)ccc2C1c1ccc(F)c(F)c1 (configuration not stated)
inactive: DU-145 prostate 37.7% | K-562 leukemia 11.2% | MALME-3M melanoma 59.3% | MDA-MB-231 breast 47.4% | SF-268 CNS 51.3% | SF-295 CNS 17.7% | SF-539 CNS 17.8% | UACC-257 melanoma 53.4% | M14 melanoma 18% | HCT-15 colon 22.3% | SNB-19 CNS 28.1% | U251 CNS 28.2% | PC-3 prostate 26.8% | SK-MEL-5 melanoma 12.8% | UACC-62 melanoma 25.5% | LOX IMVI melanoma 43.8% | SK-MEL-28 melanoma 63.2%
active: RXF 393 renal -9.59% | HT29 colon 2.96%

Oc1ccccc1/C=N/c1ccccn1
inactive: DU-145 prostate 129% | K-562 leukemia 109% | MALME-3M melanoma 115% | MDA-MB-231 breast 106% | RXF 393 renal 107% | SF-268 CNS 110% | SF-295 CNS 121% | SF-539 CNS 100% | UACC-257 melanoma 91.4% | M14 melanoma 100% | HCT-15 colon 104% | HT29 colon 114% | SNB-19 CNS 88% | U251 CNS 99% | SK-MEL-5 melanoma 97% | UACC-62 melanoma 106% | LOX IMVI melanoma 94.4% | SK-MEL-28 melanoma 117%

O=C(C[n+]1cccc(Br)c1)c1ccc2c(c1)CCCC2
inactive: DU-145 prostate 110% | K-562 leukemia 100% | MALME-3M melanoma 96.6% | MDA-MB-231 breast 99.4% | RXF 393 renal 117% | SF-268 CNS 103% | SF-295 CNS 104% | SF-539 CNS 98.6% | UACC-257 melanoma 112% | M14 melanoma 92.4% | HCT-15 colon 99.4% | HT29 colon 80.7% | SNB-19 CNS 108% | U251 CNS 102% | PC-3 prostate 94.3% | SK-MEL-5 melanoma 99.2% | UACC-62 melanoma 104% | LOX IMVI melanoma 97.1% | SK-MEL-28 melanoma 105%

COc1ccc2c(c1)OC(N)=C(C#N)C2c1ccc(F)c(F)c1 (configuration not stated)
active: K-562 leukemia 9.04% | RXF 393 renal -9.6% | HT29 colon 3.2%
inactive: DU-145 prostate 30.4% | MALME-3M melanoma 78.4% | MDA-MB-231 breast 44.5% | SF-268 CNS 56.7% | SF-295 CNS 23.1% | SF-539 CNS 14.6% | UACC-257 melanoma 73% | M14 melanoma 18.8% | HCT-15 colon 29.6% | SNB-19 CNS 28.7% | U251 CNS 31% | PC-3 prostate 24.2% | SK-MEL-5 melanoma 24.2% | UACC-62 melanoma 38.1% | LOX IMVI melanoma 54.2% | SK-MEL-28 melanoma 68.2%

N#Cc1c(N)nc2c(c1N)C(c1ccc(Cl)cc1)C1=C(CCCC1=O)N2c1sc2c(c1C#N)CCCC2 (configuration not stated)
inactive: DU-145 prostate 99.7% | K-562 leukemia 74.2% | MALME-3M melanoma 90.7% | MDA-MB-231 breast 75.4% | RXF 393 renal 60.6% | SF-268 CNS 89.5% | SF-295 CNS 101% | SF-539 CNS 96% | UACC-257 melanoma 92.6% | M14 melanoma 90.3% | HCT-15 colon 102% | HT29 colon 81.2% | SNB-19 CNS 92.4% | U251 CNS 99.7% | PC-3 prostate 89% | SK-MEL-5 melanoma 98.6% | UACC-62 melanoma 88.3% | LOX IMVI melanoma 81.5% | SK-MEL-28 melanoma 96.6%

CCCN1C(=O)CSC1=Nc1ccc2cc3ccc(N=C4SCC(=O)N4CCC)cc3nc2c1
inactive: DU-145 prostate 83.7% | K-562 leukemia 21.4% | MALME-3M melanoma 33.5% | MDA-MB-231 breast 18.5% | SF-268 CNS 62.9% | SF-295 CNS 23% | SF-539 CNS 46% | UACC-257 melanoma 43.9% | M14 melanoma 50.7% | HCT-15 colon 24.4% | SNB-19 CNS 55.4% | U251 CNS 36.9% | PC-3 prostate 16.7% | UACC-62 melanoma 36.9% | LOX IMVI melanoma 11.4% | SK-MEL-28 melanoma 86.5%
active: RXF 393 renal -27.9% | HT29 colon 4.45% | SK-MEL-5 melanoma -17.7%

COc1ccc(/C=C2\CS(=O)(=O)C/C(=C\c3ccc(OC)cc3)C2=O)cc1
inactive: SNB-75 CNS 60.2%
active: DU-145 prostate -44.2% | K-562 leukemia -15.4% | MALME-3M melanoma -23% | MDA-MB-231 breast 8.06% | SF-268 CNS -24.7% | SF-295 CNS -14.4% | SF-539 CNS -54.6% | UACC-257 melanoma -80.5% | M14 melanoma -78.1% | HCT-15 colon 2.14% | HT29 colon -51.2% | SNB-19 CNS 3.69% | U251 CNS -3.78% | PC-3 prostate -33.5% | SK-MEL-5 melanoma -91.5% | UACC-62 melanoma -64.1% | LOX IMVI melanoma -26.7% | SK-MEL-28 melanoma -23.4%

CC(CN(C)C)CN1c2ccccc2CCc2ccccc21 (configuration not stated)
inactive: DU-145 prostate 106% | K-562 leukemia 65.4% | MALME-3M melanoma 88.8% | MDA-MB-231 breast 85.9% | SF-268 CNS 93% | SF-295 CNS 87.5% | SF-539 CNS 90.5% | UACC-257 melanoma 105% | M14 melanoma 52.3% | HCT-15 colon 89.9% | HT29 colon 56.7% | SNB-75 CNS 66.9% | SNB-19 CNS 96.8% | U251 CNS 85.6% | PC-3 prostate 66.7% | SK-MEL-5 melanoma 77.9% | UACC-62 melanoma 77.1% | LOX IMVI melanoma 74.5% | SK-MEL-28 melanoma 84.9%

CCOC(=O)C(C)(CSSCC(C)(NC(=O)c1ccc2ccccc2c1)C(=O)OCC)NC(=O)c1ccc2ccccc2c1 (configuration not stated)
inactive: DU-145 prostate 117% | K-562 leukemia 91.1% | MALME-3M melanoma 115% | MDA-MB-231 breast 114% | SF-268 CNS 102% | SF-295 CNS 96.2% | SF-539 CNS 114% | M14 melanoma 114% | HCT-15 colon 82.2% | HT29 colon 81.2% | SNB-75 CNS 107% | SNB-19 CNS 86% | U251 CNS 94.8% | PC-3 prostate 108% | SK-MEL-5 melanoma 109% | UACC-62 melanoma 96.1% | LOX IMVI melanoma 89% | SK-MEL-28 melanoma 132%
active: UACC-257 melanoma -17.8%
